Data on 42 compounds can be found in publication PMC4552634, “A New Set of Chemical Starting Points with Plasmodium falciparum Transmission-Blocking Potential for Antimalarial Drug Discovery” (PLoS ONE, 2015).

Read-outs that look alike come from different tables or passages of the source. Out of some 13,000 compounds screened, about 3,200 (25%) showed an effect of 50% or more. This is one part of the list.

The subject of this assay is P. falciparum stage V gametocytes. More on the design: BacTiter-Glo ATP luminescence viability of purified stage V gametocytes in 384-well plates, per cent inhibition versus DMSO. To be noted: 48 h, 5 µM, inhibitor.

As to `CCC[C@@H]([C@@H](CC(C)C)C(=O)N[C@H](C(=O)Nc1nccs1)C(C)(C)SCCNC(=O)OCC)N(O)C=O` [TCMDC-137761], the “% Inhibition” value is recorded as 30.89%. On to `Cc1cc(N2CCC(NS(=O)(=O)c3ccccc3)CC2)nc(Nc2cccc(C#N)c2)n1` [TCMDC-134213], for which the “% Inhibition” value is recorded as 22.13%. With `CCCCCCN1CCC(NCc2cccc3ccccc23)CC1` [TCMDC-141665], the “% Inhibition” value amounted to -97.34%. For `CCN(CCCN1CCCCC1)c1cc(C)nc(Nc2ccc(C(C)C)cc2)n1` [TCMDC-132454], the “% Inhibition” value was -8.614%. Same read-out and setting: next, `CC(=O)Nc1nc(C(=O)Nc2ccc(-c3cccc(-c4nc5ccc(F)cc5[nH]4)c3)cc2)cs1` [TCMDC-137122]: -21.41%; `CC(=O)C=C1CC(=O)N(C[C@@H](O)[C@H]2O[C@@H]3OC(C)(C)O[C@@H]3[C@H]2O)c2ccccc2N1` [TCMDC-138271]: 11.95%; `COc1ccc2nccc([C@@H](O)CN3CCC(NC(=O)c4ccc(-c5ccccc5)s4)CC3)c2c1` [TCMDC-141106]: 10.46%.

As for `CCc1ccc(NC(=O)c2ccc(CN3CCCN(CC4CCCCC4)CC3)cc2)cc1` [TCMDC-136437], the “% Inhibition” value was -21.72%. Turning to `COc1cc(CC2c3cc(O)c(Cl)cc3CCN2C)c(OC)cc1C` (stereo not drawn) [TCMDC-137434], the “% Inhibition” value was 71.2%. Regarding `CC(=O)Nc1ccc(C(=O)Nc2cccc(-c3ccc(-c4nc5ccc(F)cc5[nH]4)cc3)c2)cn1` [TCMDC-136826], the “% Inhibition” value was -35.51%. In the case of `COCCn1c(Sc2ncnc3sccc23)nc2ccccc21` [TCMDC-125258], the “% Inhibition” value is on record as 10.99%. On to `CN1C(=CC(=O)NC(=O)c2ccccc2)C(C)(C)c2ccccc21` [TCMDC-136649], for which the “% Inhibition” value is listed as 14.63%.

Consider `Cc1cc(N[C@@H](CC(C)C)C(=O)NCCc2ccccc2)nc(NCc2ccccc2C)n1` [TCMDC-134911], for which the “% Inhibition” value is listed as -9.933%. Consider `Cc1cccc(C)c1CNc1ccnc2cc(C#N)ccc12` [TCMDC-132170], for which the “% Inhibition” value is reported as 2.762%. With `COC(=O)[C@@H](NC(=O)[C@H](CC(C)C)Nc1ccc(C#N)c2ccccc12)c1ccc(O)cc1` [TCMDC-136622], the “% Inhibition” value is 62.67%. As for `CCOc1ccc(-c2nc(NC(=O)CS(=O)(=O)c3ccccc3)sc2C)cc1` [TCMDC-123524], the “% Inhibition” value is given as 43.85%. On the same count and under the same terms, next, `CN1CCN=C1c1ccc(NC(=O)Nc2ccc(C3=NCCN3C)cc2)cc1` [TCMDC-137204]: 15.96%; `O=C(/C=C/c1ccc(Cl)cc1Cl)NC1CCC(CN2CCC(c3c[nH]c4ccccc34)CC2)CC1` (stereo not drawn) [TCMDC-139704]: -6.512%; `O=C(Nc1cccc(-c2ccc(-c3nc4ccc(F)cc4[nH]3)cc2)c1)Nc1ccc(F)c(F)c1F` [TCMDC-133231]: -4.749%. On to `CCN(CC)CCN(Cc1ccc(-c2ccc(C(F)(F)F)cc2)cc1)C(=O)Cn1c(CCc2cccc(F)c2F)nc(=O)c2ccc(F)cc21` [TCMDC-141095], for which the “% Inhibition” value stood at 68.69%.

Take `CN1CCN(Cc2nc(-c3ccc4c(Nc5ccc(Oc6ccccc6)cc5)ccnc4c3)cs2)CC1` [TCMDC-138409]: the “% Inhibition” value was 54.56%. `Cc1cc(N[C@@H](CC(C)C)C(=O)NCCOc2ccccc2)nc(NCC2CCCCC2)n1` [TCMDC-134919]: the “% Inhibition” value stood at -82.39%. For the compound `CN1CCCN(Cc2cccc(-c3ccc(NC(=O)c4cccc(Cl)c4)cc3)c2)CC1` [TCMDC-132664], the “% Inhibition” value is reported as 44.2%. The same measure, in the same setting: the figure for `CC(Cc1ccc(CSC(C)C)cc1)NCC(O)c1cccc(Cl)c1` (stereo not drawn) [TCMDC-131525] is 23.17%; for `CC(C)Cn1cc(C2CCN(CCN3CCC(CNC(=O)c4ccc(-c5ccc(C#N)cc5)cc4)CC3)CC2)c2ccccc21` [TCMDC-138849] it is 100.8%; for `CCN(CC)CCCn1c(N)c(-c2nc3ccccc3[nH]2)c2nc(C#N)c(C#N)nc21` [TCMDC-123680] it is 117%. The same measure, in the same setting: next, `COCCOc1ccc(Nc2nccc(-c3c(-c4cccc(NC(=O)c5c(F)cccc5F)c4)nn4ccccc34)n2)cc1F` [TCMDC-135995]: 27.09%; `FC(F)(F)c1cnc(Sc2nnc(-c3ccco3)o2)c(Cl)c1` [TCMDC-125006]: -49.8%. `OC(CNCc1ccco1)Cn1c2ccc(Br)cc2c2cc(Br)ccc21` (stereo not drawn) [TCMDC-124071]: the “% Inhibition” value was 6.388%.

As for `Nc1nccc2ccc(OC3CCCCC3)cc12` [TCMDC-136543], the “% Inhibition” value came out at 27.41%. For `O=C(Nc1cc(C(F)(F)F)ccc1N1CCOCC1)C(Cl)(Cl)Cl` [TCMDC-123707], the “% Inhibition” value is 15.78%.

With `O=C(/C=C/c1ccc(Cl)c(Cl)c1)NCCCCCN1CCC(NC(=O)Nc2ccc([N+](=O)[O-])cc2)CC1` [TCMDC-135719], the “% Inhibition” value is -1.594%.

As to `O=C(Nc1cccc(CN2CCCN(Cc3cccnc3)CC2)c1)c1ccc(Cl)c(Cl)c1` [TCMDC-141824], the “% Inhibition” value is 12.34%. Take `Nc1nc(N)c2c(Oc3cccnc3)cccc2n1` [TCMDC-137990]: the “% Inhibition” value is given as -4.996%.

As for `COc1ccc(C=CC(=O)NC2CCC(CN3CCC(c4c[nH]c5ccccc45)CC3)CC2)cc1` (stereo not drawn) [TCMDC-139949], the “% Inhibition” value (% Inhibition) was determined as 103.1%.

As to `COc1cccc(/C=C/C(=O)NC2CCC(CN3CCC(c4c[nH]c5ccccc45)CC3)CC2)c1` (stereo not drawn) [TCMDC-139718], the “% Inhibition” value (% Inhibition) turned out to be 98.17%.

Consider `O=C(Cn1cc(C(F)(F)F)cc(Cl)c1=O)N1CCN(S(=O)(=O)c2ccc(Cl)cc2)CC1` [TCMDC-123617], for which the “% Inhibition” value is 70.99%. With `COc1cc(/C=C/C(=O)NC2CCC(CN3CCC(c4c[nH]c5ccccc45)CC3)CC2)ccc1O` (stereo not drawn) [TCMDC-139766], the “% Inhibition” value (% Inhibition) is -65.69%. Take `COc1ccc(C=CC(=O)NC2CCC(CN3CCC(c4c[nH]c5ccccc45)CC3)CC2)cc1` (stereo not drawn) [TCMDC-139933]: the “% Inhibition” value (% Inhibition) turned out to be 46.2%. In the case of `COc1cc(/C=C/C(=O)NC2CCC(CN3CCC(c4c[nH]c5ccccc45)CC3)CC2)ccc1O` (stereo not drawn) [TCMDC-139756], under “% Inhibition”, the “% Inhibition” value was -29.87%. For the compound `CCOC(=O)C1=C(C)N=c2sc(=Cc3cc(Cl)ccc3O)c(=O)n2C1c1ccc2c(c1)OCO2` (stereo not drawn) [TCMDC-124113], the “% Inhibition” value amounted to 66.04%. In the case of `Cc1ccc2c(Cc3cnc(N)nc3N)cc(C)c(N)c2n1` [TCMDC-137878], the “% Inhibition” value stood at -11.15%.

One may read the % Inhibition as the relative decrease from the control value, in per cent.
